A selection: hits, their analogues and other compounds. The true share with any hit is near 3.2%.
bovine MsrA act – activates bovine MsrA enzyme; 360,000 compounds, 0.3% hits; purified bovine MsrA, absorbance read-out; activation, % at 10.6 µM; in the data active = activation above about 7.5%;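 note: 0% = vehicle and 100% = reference activator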
Pemphigus Ab inh – blocks pemphigus antibody binding to human desmoglein-3. DSG3-coupled beads, scFv-anti-DSG3-GFP binding, flow cytometry; stronger effect = lower value. binding (percent of control), % at 10 µM. 310,000 compounds, 0.48% hits. AID 588358;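 active = binding more than 3 SD below its plate's average and above zero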
rCAG RNA binder – r(CAG) repeat RNA binding; TO-PRO-1 dye displacement fluorescence; inhibition, % at 3 µM; 370,000 compounds, 1.3% hits; AID 651821;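 active = inhibition above the plate cutoff, the mean of all test compounds on that plate plus 3 SD, cut at about 35% in these data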;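 note: 0% = DMSO alone and 100% = 100 µM mitoxantrone as full dye displacement; higher means more dye released from RNA so lower well fluorescence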
NadD block – blocks S. aureus nicotinate mononucleotide adenylyltransferase; purified NadD enzyme, colorimetric absorbance read-out; inhibition, % at 20 µM; 360,000 compounds, 0.78% hits; in the data active = inhibition above about 26%
DAGLB inh – blocks human DAGLB lipase activity; HEK293T DAGLB membrane lysate, EnzChek fluorogenic substrate; Q8NCG7; inhibition, % at 5.17 µM; 340,000 compounds, 0.059% hits; in the data active = inhibition above about 34%;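 note: 0% = enzyme with vehicle and 100% = wells lacking enzyme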
Target sequence (Q8NCG7 whole entry, looked up): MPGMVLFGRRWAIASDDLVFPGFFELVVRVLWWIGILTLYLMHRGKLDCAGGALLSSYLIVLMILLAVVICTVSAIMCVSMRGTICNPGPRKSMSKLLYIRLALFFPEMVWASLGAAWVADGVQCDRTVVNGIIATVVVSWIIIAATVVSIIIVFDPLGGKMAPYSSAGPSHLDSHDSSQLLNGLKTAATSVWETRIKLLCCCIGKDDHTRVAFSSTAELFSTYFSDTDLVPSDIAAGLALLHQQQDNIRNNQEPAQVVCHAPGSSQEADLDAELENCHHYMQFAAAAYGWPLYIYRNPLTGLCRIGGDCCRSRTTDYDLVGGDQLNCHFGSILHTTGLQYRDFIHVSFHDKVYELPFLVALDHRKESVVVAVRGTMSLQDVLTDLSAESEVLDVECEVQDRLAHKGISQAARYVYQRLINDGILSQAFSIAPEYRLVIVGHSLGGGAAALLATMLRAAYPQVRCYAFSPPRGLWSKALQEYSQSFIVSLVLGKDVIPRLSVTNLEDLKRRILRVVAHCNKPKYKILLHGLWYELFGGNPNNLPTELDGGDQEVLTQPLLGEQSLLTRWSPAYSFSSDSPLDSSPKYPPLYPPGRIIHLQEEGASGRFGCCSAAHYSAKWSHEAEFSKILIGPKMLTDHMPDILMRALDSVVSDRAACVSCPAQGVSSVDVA
MsrA inhibitor – inhibitors of bovine MsrA; inhibition, % at 15.5 µM; 360,000 compounds, 0.75% hits; purified bovine MsrA, absorbance read-out; in the data active = inhibition above about 4.5%;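 note: 0% = vehicle wells with enzyme and 100% = reference inhibitor wells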
Numbers without * were called inactive; x = not tested or not shown.

SMILES | bovine MsrA act | Pemphigus Ab inh | rCAG RNA binder | NadD block | DAGLB inh | MsrA inhibitor
O=C(c1cnn(-c2nc3ccccc3s2)c1)c1ccccc1O | -2.0 | 8.3* | 0.2 | -0.8 | -6.9 | 1.1
Cn1c(CC(=O)Nc2ccccc2F)nnc1SCC(=O)NC1CCCCC1 | 0.1 | 110.8 | -0.5 | -4.4 | 0.1 | 0.5
COc1cc2c(cc1OC)CN(c1ccc([N+](=O)[O-])cc1C#N)CC2 | -2.7 | 122.7 | 5.5 | -1.9 | -1.3 | 0.8
Cc1ccc(S(=O)(=O)N2[C@@H](c3ccc(C(C)(C)C)cc3)C(C(=O)O)=CC[C@H]2c2ccc(Cl)cc2)cc1 | -1.6 | 96.1 | 89.4* | 25.5 | 7.9 | 0.6
COc1cccc2cc(-c3cc(=O)oc4ccc(OCC(C)=O)cc34)oc12 | -4.3 | 87.7 | 18.9 | -1.3 | -1.9 | 9.5*
Cc1cccc(NC(=O)C2CCCN2S(=O)(=O)c2cccc3cccnc23)c1C (stereo not drawn) | x | x | 1.5 | x | x | x
Fc1cc(F)c(CSc2nnc(-c3cccnc3)n2Cc2ccccc2)cc1F | x | x | 2.1 | x | x | x
CCC(=NNc1ccc([N+](=O)[O-])cc1[N+](=O)[O-])c1ccccc1 | -3.5 | x | 3.0 | 8.1 | x | -0.6
O=C(c1ccc(Cl)c(Cl)c1)c1cnc(Nc2ccccc2)s1 | -10.2 | -24.9* | 2.6 | 5.8 | 0.6 | -0.5
N#Cc1ccc(/C=C2\CC3(OC(=O)c4ccc(F)cc4)CCCN2C3)cc1 (stereo not drawn) | x | x | -0.1 | x | x | x
CC1=C(C(=O)N2CCCCCC2)CC(CC(=O)NCCc2ccccn2)C(=O)N1Cc1ccc(C(C)(C)C)cc1 (stereo not drawn) | -1.6 | x | 0.1 | 9.2 | x | 0.5
COC(=O)[C@@]12C[C@@H](CC(=O)NCCCCc3ccccc3)C(=O)N(Cc3ccco3)C1=CCC(C)(C)C2 | x | x | 1.8 | x | x | -0.3
O=C(NCc1ccco1)c1ccc2sc([C@@H]3O[C@H](CO)[C@@H](O)[C@H]3O)nc2c1 | 0.1 | x | 1.5 | 0.2 | x | -0.5
O=[N+]([O-])c1ccc(NCCNc2ccc([N+](=O)[O-])cc2)cc1 | -4.3 | -6.8* | 2.8 | -3.2 | 1.2 | 1.2
COc1cccc2c1C(=O)c1c(O)c3c(c(O)c1C2=O)C[C@@](O)(C(=O)CO)C[C@@H]3OC1CC(N)C(O)C(C)O1 (stereo partly drawn) | -2.2 | 82.3 | 10.3 | 52.6* | -21.5 | -0.2
NC(=S)N=Nc1c(O)n(CCCl)c2ccccc12 | -2.0 | 100.4 | -2.5 | -1.3 | x | 4.6*
CCCCSc1nnc(-c2ccc(NC(=O)CCc3ccccc3)cc2)n1C | -3.7 | -28.0* | -4.0 | 8.0 | -0.8 | -0.7
O=C(Cn1nnc(-c2ccc(N3CCOCC3)cc2)n1)OC1CCCCC1 | -0.6 | 60.1* | -0.1 | -1.5 | -3.0 | -0.4
COc1cc(NCCCC(C)N)c2ncccc2c1 (stereo not drawn) | 12.4* | 107.1 | 9.4 | 4.1 | -4.4 | -0.8
O=C(Cc1ccccc1)Nc1ccc(N2CCOCC2)cc1 | -6.5 | 85.3 | -3.0 | -1.0 | -1.3 | 1.5
O=C(NCCc1ccccc1)c1ccc2nc(-c3ccco3)c(-c3ccco3)nc2c1 | -3.5 | x | x | 39.6* | 10.2 | x
O=C(Nc1cccc(S(=O)(=O)NC2=NCCCCC2)c1)c1cc(-c2ccncc2)nc2ccccc12 | -0.9 | 98.1 | 6.9 | 20.2 | 0.8 | 1.0
COc1cc2ccccc2cc1C(=O)Nc1ccc(Br)cn1 | -6.3 | 88.8* | 2.9 | 0.5 | -4.8 | 0.0
CSc1nc2ccc(NC(=O)c3cccs3)cc2s1 | -2.4 | 28.3* | 3.6 | 4.8 | -4.7 | 0.6
Nc1cccc(C(=O)c2ccccc2C(=O)O)c1 | -2.1 | 77.8* | 0.7 | 1.9 | 4.0 | 0.3
SMILES | bovine MsrA act | Pemphigus Ab inh | rCAG RNA binder | NadD block | DAGLB inh | MsrA inhibitor
COC1=C(NCc2ccc3c(c2)OCO3)C(=O)C(OC)=C(NCc2ccc3c(c2)OCO3)C1=O | 1.2 | -14.7* | 4.8 | 0.5 | 2.5 | -0.5
O=C(COCc1ccccc1)N1CC[C@H]2[C@H](CCCN2Cc2cc(F)cc(F)c2)C1 | x | x | -1.5 | x | x | x
COc1cccc(/C(O)=C2/C(=O)C(=O)N(c3cc(C)on3)C2c2cccs2)c1 (stereo not drawn) | -3.2 | 81.0 | 8.6 | 5.2 | 2.4 | 5.0*
O=C1C(=Cc2ccc(Br)o2)C(=O)c2ccccc21 | -8.9 | 94.2* | x | 33.3* | 2.9 | x
O=C(CCCN1C(=O)/C(=C/c2ccccc2)SC1=S)Nc1ccccc1O | -11.9 | 108.2 | 10.8 | -1.1 | 0.0 | 2.8
NC(CSC1(c2ccc(F)cc2)c2ccccc2-c2ccccc21)C(=O)O (stereo not drawn) | -1.1 | 95.4 | 15.7 | 26.9 | -8.1 | -1.1
CC(C)COc1ccc(C(=O)Nc2ccc(NC(=O)c3ccco3)c(Cl)c2)cc1 | 0.1 | 104.4 | 1.1 | 4.4 | 1.0 | -0.8
CCOC(=O)c1[nH]c2cc(OC)c(OC)cc2c1NC(=O)c1ccc2c(c1)OCO2 | -18.0 | 16.6* | 9.7 | -2.7 | -2.0 | 2.8
COC(=O)C(C)Sc1nc(NCc2ccccc2)nc(N(C)C)n1 (stereo not drawn) | -7.4 | 83.9* | -5.3 | -3.6 | -2.8 | 0.0
Cc1ccc(S(=O)(=O)N(C)C)cc1NC(=O)C1CCCCC1 | -1.4 | 63.0* | -1.8 | -0.2 | -0.1 | -1.2
C/C(C=NNC(=O)CSc1nc2ccccc2n1C)=C\c1ccccc1 | x | x | 3.4 | x | x | x
COc1ccc(/C=N/NC(=O)c2nc(-c3ccccc3)n(-c3ccccc3)n2)cc1 | -2.2 | 116.0 | -1.3 | 7.5 | 3.3 | 1.2
O=[N+]([O-])c1cc(/C=N/O)ccc1N1CCCC1 | -4.3 | 90.4 | 3.5 | 6.4 | 4.6 | 3.0
CCCCOC(=O)CSc1nc(N)c(C#N)c(-c2ccc(OC)cc2)c1C#N | -0.7 | -28.5* | 0.0 | -0.6 | -2.6 | -0.1
Cc1ccc(S(=O)(=O)N(Cc2cc3cc4c(cc3[nH]c2=O)OCCO4)CC2CCCO2)cc1 (stereo not drawn) | -3.1 | 82.5* | 10.5 | -4.1 | 0.0 | 1.1
O=C(Cc1cccs1)N1CCC(c2nc3c(nnn3Cc3ccccc3)c(=O)[nH]2)CC1 | -2.3 | 96.6 | -4.4 | -2.1 | -0.5 | -1.6
CSc1cccc(-n2cc(-c3ccc4c(c3)OCO4)[nH]c2=O)c1 | -4.6 | 88.7 | x | 38.6* | 2.4 | x
COc1cccc(C(=O)Nc2nc(-c3ccc(S(=O)(=O)N4CCOCC4)cc3)cs2)c1 | -8.8 | 103.5 | 11.1 | -1.0 | -3.2 | 0.8
COc1ccc(CCNC(=O)CSc2nc3c(sc(=S)n3-c3ccccc3)c(=O)[nH]2)cc1OC | -2.8 | 96.0 | 18.7 | 3.9 | 3.7 | 4.3
CN(C)c1ccc(C=c2c3cc([N+](=O)[O-])ccc3n3c2cc(-c2ccccc2)[n+]3C)cc1 | -4.2 | 40.1 | 28.1 | 48.1* | 33.5 | 4.3
O=C(c1ccc([N+](=O)[O-])cc1[N+](=O)[O-])n1cnc2ccccc21 | 1.9 | 78.8* | 1.2 | 1.2 | 5.1 | -0.2
COc1ccc(-c2ncn(CCc3ccccc3OC)c2C(C)C)cc1 | x | x | -2.2 | x | x | 0.5
O=C(CCCN1C(=O)/C(=C/c2cccs2)SC1=S)Nc1cccnc1 | -11.2 | 68.2* | 0.9 | 4.6 | -0.5 | 2.8
O=C(Nc1ccc(N2CCCCC2)c(S(=O)(=O)Nc2ccccc2Cl)c1)c1cccnc1 | 0.5 | 91.4 | 10.6 | 4.2 | -0.2 | 0.1

Source: PubChem (several laboratories)
